Screening results deposited in PubChem by National Center for Advancing Translational Sciences (NCATS).
HT1080 IDH1KD tx: toxicity to HT-1080 IDH1 knockdown cells (counter line); HT-1080 IDH1 knockdown viability, ATP luminescence, 48 h; Potency, µM (titrated, usually from 46.1 µM), without a hit: at the highest dose activity, negative = toxicity, actives largely listed as cytotoxic; 360,000 compounds, 2% hits; AID 686971;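 note: 0% = DMSO wells and -100% = cell-free medium wells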
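Assay cells: HT-1080 with IDH1 knockdown, 750 per well, RPMI/5% FBS. Exposure: 48 h at 37 °C following 2 h pre-incubation. Read: CellTiter-Glo luminescence; fitted concentration-response, curve class assigned.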
KB-3-1 tox: KB-3-1 parental cell cytotoxicity | KB-3-1 viability, CellTiter-Glo ATP luminescence, 72 h | Potency, µM (top dose mostly 46.1 µM), usual class: cytotoxic | 400,000 compounds, 1.4% hits | AID 1347075; note: % is set by controls: 0 for no effect and ±100 for the full control effect; nearly all actives have a fitted effect of over 60% in size
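Cells are dispensed, compounds pinned in, plates held at 37 °C for 72 h, then CellTiter-Glo is added and luminescence read after 10 minutes. Cell line: parental KB-3-1 in phenol-red-free DMEM, 10% FBS.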
KB-V1 MDR tox: KB-V1 MDR subline cytotoxicity | Potency, µM (highest dose often 46.1 µM), actives largely listed as cytotoxic | AID 1347076 | 400,000 compounds, 3.4% hits | KB-V1 MDR cells viability, CellTiter-Glo, 72 h; note: % is set by controls: 0 for no effect and ±100 for the full control effect; nearly all actives have a fitted effect of over 60% in size
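Luminescent ATP read-out (CellTiter-Glo, 10 min) measures survival of drug-selected KB-V1 MDR cells after 72 h, 37 degrees C compound exposure. Medium: phenol-red-free DMEM, 10% FBS. Values from fitted concentration-response curves.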
HT1080-NT tox: kills 2HG-producing HT-1080-NT fibrosarcoma cells. AID 686970. HT-1080-NT fibrosarcoma viability, CellTiter-Glo ATP luminescence, 48 h. Potency, µM (series often up to 46.1 µM), inactives show top-dose activity, negative = less viability, most hits filed as cytotoxic. 360,000 compounds, 1.6% hits;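 note: NT is the 2HG producing partner of a matched IDH1 knockdown line; 0% = DMSO-treated cells and -100% = media-only wells without cells; nearly all actives have a fitted effect of over 55% in size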
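Fibrosarcoma NT cells, 750 per well in 5% FBS RPMI, were exposed to compound for 48 hours. Viability: CellTiter-Glo luminescence.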
SW480 rereplic: DNA re-replication induction in SW480 cells | 340,000 compounds, 1.8% hits | Potency, µM (top dose mostly 46.1 µM), for inactives: top-dose re-replication activation, hits mostly activators | SW480 DNA re-replication, Hoechst DNA content imaging, 48 h; note: % of control where 0% means no effect; nearly all actives have a fitted effect of over 55% in size
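Image-based read-out: total Hoechst fluorescence of nuclei (405 nm excitation, 500-530 nm emission), with hits raising the fraction of high-intensity nuclei. SW480 colon cells incubated 48 hr with compounds at 37 C.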
MCF10A rereplic: induces DNA re-replication in MCF 10a normal breast cells; MCF 10A DNA re-replication, Hoechst nuclear intensity, 48 h; Potency, µM (doses to about 46.1 µM), without a hit: at the highest dose activity, positive = re-replication, usual class: activators; 350,000 compounds, 2.9% hits; AID 624296; note: % of control where 0% means no effect; nearly all actives have a fitted effect of over 50% in size
* marks the source's active call; other numbers are inactive results; i = inactive; ? = inconclusive; · = no result shown; ! = not active in a repeat. In the library only some 8% were active in any assay of this set; here they are far more common. Calls come from the whole dose curve; as a rule, active = well fitted curve in the direction sought with a large enough effect; inconclusive = small, poorly fitted or top-dose-only effect, or another doubt; inactive = no such curve, though single readings can be large; an effect the other way counts as inactive or inconclusive. Potency is the fitted concentration of half-maximal effect.

SMILES	HT1080 IDH1KD tx	KB-3-1 tox	KB-V1 MDR tox	HT1080-NT tox	SW480 rereplic	MCF10A rereplic
CCCCOc1ccc(C(=O)C(CN2CCOCC2)c2ccccc2)cc1 (centres undefined)	16µM*	?	?	13µM*	15µM*	?
Cc1cccc(-n2c(SCC(=O)NCc3ccco3)nnc2-c2ccco2)c1	12%	i	?	0%	-1%	-4%
COc1c(/C=N/NC(N)=S)c(C)nn1-c1ccccc1	10%	?	9.2µM*	8%	3%	4%
N=C1/C(=C/c2ccc(-c3cccc(C(=O)O)c3)o2)C(=O)N=C2SC=C(c3ccccc3)N12	2%	i	i	-16%	-3%	5.8µM*
O=C(O)CCC(=O)Nc1nnc(C(F)(F)F)s1	3%	i	?	9%	-3%	-1%
Cc1cc(=O)oc(C)c1C(=O)OC(C(=O)c1ccccc1)c1ccccc1 (centres undefined)	-2%	i	23µM*	-3%	4%	?
Cn1c(SCc2nc3ccccc3[nH]2)nnc1-c1cccs1	16%	i	21µM*	8%	-5%	7%
COC(=O)CCCCNC(=O)Nc1ccccc1	12%	i	i	-3%	0%	14%
Cc1ccc(CCNC(=O)CN2CCN(Cc3ccccc3F)C2=O)cc1	12%	?	i	11%	-6%	-6%
Cc1ccc(C(C)CCN2CCC(n3nccc3NC(=O)c3ccccc3)CC2)o1 (centres undefined)	6%	·	·	0%	6%	5%
O=C(CSc1n[nH]c(-c2cccs2)n1)N1CCN(S(=O)(=O)c2ccc3ccccc3c2)CC1	?	i	i	0%	1%	18%
CCOC(=O)C1=C(C)N(C[C@@H]2CC[C@@H](Cc3ccc4cc(OC)ccc4c3)O2)C(=O)NC1c1ccc(OC)cc1 (some centres undefined)	-1%	i	?	1%	?	4.1µM*
CC1(C)OC2C(CO)OC(n3cnc4c(=S)nc(N)[nH]c43)C2O1 (centres undefined)	-7%	?	?	?	·	·
O=C1C2C(c3ccccc3)C=CC(c3ccccc3)C2C(=O)N1CCO (centres undefined)	20%	i	i	-13%	-2%	-3%
COc1cc2c(cc1OC)C(c1ccc(-c3ccc(Cl)c(Cl)c3)o1)=NCC2	23µM*	16µM*!	?	?	18µM*	2.3µM*
CCN(Cc1ccccc1)c1ccc(/C=N/NS(=O)(=O)c2cccc([N+](=O)[O-])c2)cc1	-2%	i	16µM*	-10%	0%	?
Cc1cccc(N(Cc2ccccc2)C(=O)Cc2ccc(S(=O)(=O)N3CCOCC3)s2)c1	4%	i	?	1%	7%	21%
Cn1c(SCC(=O)c2ccc(F)cc2)nnc1-c1ccccc1Br	·	?	23µM*	·	·	·
Cc1[nH]c2ccccc2c1C(=O)C(C)OC(=O)C1CCC1 (centres undefined)	17%	i	i	7%	-3%	-4%
N=C1C(c2ccccc2)=C(O)CN1c1ccccc1	1%	i	i	4%	-7%	-4%
O=C(Nc1ccc(F)c(Cl)c1)C1Cc2c(-c3cccc(F)c3)ccnc2O1 (centres undefined)	?	i	?	?	·	·
CN(Cc1ccco1)S(=O)(=O)c1ccc2c(c1)CCN2C(=O)CCC(=O)O	9%	i	i	15%	-52%	-74%
Oc1ccccc1-c1nc(NCc2ccco2)c2ccccc2n1	-26%	i	i	-25%	11%	?
Cc1ccc(NNC(=O)c2cc(C)on2)c(C)c1	8.2µM*	i	i	?	-10%	20%
COc1ccc(C(=O)Oc2ccc(Br)cc2C(=S)N2CCOCC2)cc1	-13%	?	i	-5%	?	1%
SMILES	HT1080 IDH1KD tx	KB-3-1 tox	KB-V1 MDR tox	HT1080-NT tox	SW480 rereplic	MCF10A rereplic
COc1ccc(OC)c(CNC(=O)COc2cc(=O)n(C)c3ccccc23)c1	-4%	i	18µM*	1%	2%	7%
CC(C)C[C@@H]1CN(CCCC[C@H]2CNC(=O)C(=O)N2CCC2CCCCC2)C(=O)C(=O)N1CCC1CCCCC1	9%	?	i	-13%	·	·
COc1cccc(OCc2cc(C3Nc4ccccc4C(=O)N3Cc3ccccc3)ccc2OC)c1 (centres undefined)	·	i	i	·	·	·
Cc1cc(C)c(OCC(=O)Nc2ccccc2N2CCOCC2)c(C)c1	?	21µM*	i	-11%	?	?
Cc1ccnc(NC(=O)CCCOc2cc(=O)n(C)c3ccccc23)c1	?	3.7µM*!	8.2µM*!	?	7.3µM*	15µM*
Cc1cc(C([O-])=C(C(=S)Nc2ccc(F)cc2)[n+]2ccccc2)c(C)n1-c1ccc(F)cc1	-2%	i	i	-1%	-7%	8%
CNc1oc(/C=C/c2ccccc2)nc1C#N	8%	i	i	7%	?	21µM*
CC1(C(=O)NCc2cccs2)Cc2c(-c3cccc(C(F)(F)F)c3)ccnc2O1 (centres undefined)	4.6µM*	?	21µM*	5.8µM*	·	·
Cc1cc2nnc(SCC(=O)NCc3ccco3)n2c2ccccc12	?	5.8µM*	i	?	18µM*	?
O=C(NCCN1CCOCC1)c1ccc(CSc2nc3ccncc3n2Cc2ccc(F)cc2)cc1	-1%	i	?	-10%	1%	16%
Cc1ccc2[nH]c3c(c2c1)CN(C(=O)CN1CCN(c2cccc(C)c2C)CC1)CC3	18µM*	?	21µM*	?	?	?
CCn1c(/C=C/c2ccccc2C)nc2ccccc2c1=O	-2%	i	i	-6%	0%	?
Cc1[nH]nc(-c2ccc(OCc3cnn(-c4ccccc4)c3)c(C)c2O)c1Oc1ccccc1	16µM*	21µM*	i	21µM*	?	16µM*
C=C[C@H]1C(C(=O)OCC)=CC[C@@H](c2ccccc2)N1S(=O)(=O)c1ccc(C)cc1	-17%	?	?	-15%	·	·
COc1cc(OC)cc(C(=O)Nc2ccc3oc(-c4ccccc4C)nc3c2)c1	·	i	i	·	·	·
COCCNc1nc(NCCOc2ccccc2)c2sc(-c3ccccc3)cc2n1	23µM*	i	?	15µM*	·	·
